Reference: PubChem BioAssay (NCI)
The panel holds about 83,000 compounds, 20% with a hit somewhere; the sample as a whole holds those more often.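 Interpretation: 100, growth as untreated; towards 0, rising growth inhibition; 0, no net growth; 0 to -100, cell death. Compounds scoring below 10 were considered active.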 Calls of active or inactive are those of the source.

Test system: MDA-MB-468 breast
Assay: NCI-60 one-dose screen, 48 h (100 = growth as untreated, 0 = no growth, -100 = all killed)
Settings: 10 µM unless noted

Structure (SMILES) | growth
CC(Sc1nc2ccccc2c(=O)n1CCc1ccc(S(N)(=O)=O)cc1)C(=O)Nc1ccc(Cl)cc1 (centres undefined) | 84% (inactive)
COc1ccc(/C=C/c2c(C(=O)/C=C/c3ccc(F)cc3)c(C)nc3ccccc23)cc1 | 51.5% (inactive)
CN1CCCN(CCNc2nccc(-c3c(-c4cccc(O)c4)nc4sccn34)n2)S1(=O)=O | 68.9% (inactive)
COc1cc(OC)c2c(c1)c1nc3cc(C)c(C)cc3nc1n2CCN(C)C | 117% (inactive)
COc1cccc(Nc2ncnn3ccc(CN4CC[C@@H](N)[C@H](O)C4)c23)c1 | -42.4% (active)
O=C1/C(=C/c2ccccc2)CN(C(=O)C(Cl)Cl)C/C1=C\c1ccccc1 | -32.8% (active)
CC(C)C(=O)Nc1ncc(C(=O)NCCN(Cc2ccccc2)C(=O)c2ccc(S(=O)(=O)Nc3ccccc3)cc2)s1 | 80.3% (inactive)
CN(C)c1ccc(/C=N/NC(=O)CSc2nc3sc4c(c3c(=O)n2-c2ccccc2)CCCCC4)cc1 | 26.2% (inactive)
CC(=O)c1cc2c(cc1F)C(C)(C)CCC2(C)C | 101% (inactive)
CCCCCCNC(=O)Oc1ccc(/C(=C(/C)Cc2ccc(OC)cc2)c2ccc(OCCN3CCCCC3)cc2)cc1 | 88.6% (inactive)
c1nc2ccc(-c3cc4ccc5[nH]ncc5c4c4c3CCCC4)cc2[nH]1 | 17.1% (inactive)
CC(C)CCOC(=O)c1ccccc1 | 115% (inactive)
CNC(=O)c1cc(Oc2cccc3nc(Nc4ccc(Oc5ccccc5)cc4)ccc23)ccn1 | 63.7% (inactive)
CC(C)C[C@H]1C(=O)O[C@H](C(C)C)C(=O)N(C)[C@@H](C(C)C)C(=O)O[C@H](C(C)C)C(=O)N(C)[C@@H](C(C)C)C(=O)O[C@H](C(C)C)C(=O)N1C | -7.13% (active)
